# Results taken from PubChem BioAssay AID1209 (Sanford-Burnham Center for Chemical Genomics, 2008).
# Screen size: about 190,000 compounds; about 810 (0.43%) were called active. The entries come from a sample that favours actives as a whole. Values without a mark were called inactive. Rule as the data show it: active = inhibition above about 50%; inactive = the rest.
# Biological target: Mannose-6-phosphate isomerase (Homo sapiens) (UniProt P34949)
# Assay: MPI enzyme activity inhibition – biochemical, fluorescence intensity, coupled assay, primary screen (AID 1209);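 also: plate controls were DMSO vehicle for no effect and wells lacking substrate for full effect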
# Conditions: purified PMI enzyme, at 20 µM, stronger effect = higher value
# Chain of Mannose-6-phosphate isomerase (Homo sapiens) (P34949 whole entry, looked up): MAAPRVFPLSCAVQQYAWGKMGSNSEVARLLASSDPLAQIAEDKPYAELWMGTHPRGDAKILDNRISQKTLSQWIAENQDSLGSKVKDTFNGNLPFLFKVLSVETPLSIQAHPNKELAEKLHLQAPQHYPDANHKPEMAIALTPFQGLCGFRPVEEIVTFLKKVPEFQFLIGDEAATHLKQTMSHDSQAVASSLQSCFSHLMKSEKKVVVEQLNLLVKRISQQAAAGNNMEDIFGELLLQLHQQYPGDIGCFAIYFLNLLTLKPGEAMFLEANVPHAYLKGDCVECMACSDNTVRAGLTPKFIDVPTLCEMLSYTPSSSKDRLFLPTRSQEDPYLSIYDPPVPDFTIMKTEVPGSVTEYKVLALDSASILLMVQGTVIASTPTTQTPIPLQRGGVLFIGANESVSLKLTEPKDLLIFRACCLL
row,SMILES,inhibition
1,COc1ccc(OC)c([C@@H]2OCCC=C[C@H]2C)c1,-2.1%
2,Cc1cc(NCCCN2CCOCC2)n2nc(C)c(-c3ccccc3)c2n1,-1.9%
3,CCn1c2ccccc2c2nc3cc(C(=O)O)ccc3nc21,6.3%
4,O=S(=O)(NCCN1CCOCC1)c1ccc(Cl)s1,-5.3%
5,O=C(c1ccco1)N1CCn2c1nc1ccccc12,-7.1%
6,CCOC(=O)C1=C(Cc2ccc(OC)cc2)C(=O)c2ccccc2C1=O,22.9%
7,CC(C)NC(=O)C1CCN(C2CCN(Cc3nc4ccccc4s3)CC2)CC1,1.6%
8,Cc1cc(OCC(=O)NCc2ccncc2)ccc1Cl,1%
9,Cc1ccc(NC(=S)NNC(=O)Cn2nc(C(F)F)cc2C(F)F)cc1,-10%
10,Cc1sc(NC(=O)c2ccccc2)c(C(=O)NCCN(C)C)c1C,-8.6%
11,CCN(CC(=O)NCc1ccc(F)cc1)Cc1cc(=O)n2ccsc2n1,-30.2%
12,CCCNS(=O)(=O)c1ccc(OCC(=O)Nc2ccccc2F)cc1,-1.4%
13,O=C(Nc1ccc(N=Nc2ccccc2)cc1)c1cccc(Cl)c1,7.7%
14,COCCNC(=S)Nc1cccc2cnccc12,17.7%
15,O=C(N/N=C/c1ccccc1C(=O)O)C(=O)N1CCCCC1,2.7%
16,COc1ccc(-c2csc(NC(=O)Cc3cccc4ccccc34)c2C(=O)O)cc1,-0.1%
17,COc1cc(C(=S)N2CCCC2)ccc1O,-0.7%
18,CCCCS(=O)(=O)Nc1ccc2cn[nH]c2c1,10%
19,Cn1c(=O)c2c(nc(CN3CCOCC3)n2CCCO)n(C)c1=O,-8.2%
20,COc1cc(/C=N/NC(=O)c2cc3ccccc3cc2O)ccc1OCCN1CCCCC1,73.9% (active)
21,COc1ccc(/C=N\NC(=O)c2cccc([N+](=O)[O-])c2)cc1Cn1cc([N+](=O)[O-])cn1,10%
22,CCS(=O)(=O)Nc1ccc2[nH]c(=O)[nH]c2c1,52.1% (active)
23,O=[N+]([O-])c1cc(/C=N/NC(=S)Nc2ccccc2Cl)ccc1Cl,-6.9%
24,CCc1ccccc1NC1c2ccccc2C(=O)N1c1cc(C)ccn1 (configuration not stated),-2.8%
25,CC(C)(C)NC(=O)COC(=O)/C=C/c1ccccc1[N+](=O)[O-],1.1%

row,SMILES,inhibition
1,CC[n+]1ccccc1/C=C/Nc1ccccc1,62% (active)
2,CN1CCN(Cc2cc(COCc3ccccc3)c3cccnc3c2O)CC1,43.5%
3,Clc1ccccc1-c1nnc2sc(C3COc4ccccc4O3)nn12 (configuration not stated),50% (active)
4,CC(C)(C)C(=O)CSc1nnc(Nc2ccccc2)s1,39.6%
5,CCCN(C(=O)c1cn(CC)c2nc(C)ccc2c1=O)c1c(N)n(Cc2ccccc2)c(=O)[nH]c1=O,11.3%
6,Clc1ccc(OCc2nnc(-c3ccccc3Br)o2)c(Cl)c1,-0.9%
7,CN(C(=S)Nc1ccc(SC(F)F)cc1)c1ccc(O)cc1,77.2% (active)
8,Cc1ccc2c(c1)sc(C)[n+]2CCCS(=O)(=O)[O-],9.6%
9,CCC[n+]1c(C)sc2c3c(ccc21)CCCC3,22.9%
10,CCOC(=O)c1c(C)oc2c1c(C=NCc1ccccn1)c(O)c1ccccc12,62.5% (active)
11,COc1ccc(-c2ccc(C(=S)N3CCN(C(C)=O)CC3)o2)cc1,62% (active)
12,CCCCOc1ccc(C(=O)N/N=C/c2ccc(OCCN3CCCCC3)c(OC)c2)cc1,5.7%
13,O=C1c2ccccc2C(=O)N1CCc1c[nH]c2ccc(O)cc12,22.1%
14,CC1(C)CC(=S)Nc2ccccc2S1,41.8%
15,Oc1ccc(/C=N/Nc2ccc(C(F)(F)F)cn2)cc1O,61.6% (active)
16,CCn1c2ccccc2c2nc3ccccc3nc21,4.5%
17,CCN(CC)c1cc(NCCO)c([N+](=O)[O-])c2nonc12,37.9%
18,O=C(Cn1nc(C(F)F)cc1C(F)F)N/N=C/c1ccc2c(c1)OCO2,92.9% (active)
19,Cc1ccc(O)c(C=Nc2ccc3[nH]ncc3c2)c1,51.9% (active)
20,COc1ccc(C(=O)N/N=C(\C)CC(=O)N2CCN(C=O)CC2)cc1,5.1%
21,CCN(CC)S(=O)(=O)c1ccc(/C=C/C(=O)OCC(=O)Nc2ccc(S(N)(=O)=O)cc2)cc1,70.7% (active)
22,COc1ccc(-c2n[nH]c(C)c2-c2ccc(Cl)cc2)c(O)c1OC,6.7%
23,O=c1[nH]c(=S)[nH]c2[nH]c(=S)[nH]c12,67.9% (active)
24,COc1cccc(-n2c(SCC(N)=O)nc3ccccc3c2=O)c1,2.2%
25,CN(C)CCN(Cc1cc2cc3c(cc2[nH]c1=O)OCO3)C(=S)NCc1ccco1,9.6%

row,SMILES,inhibition
1,COC(=O)C(C)(C)ONC(=O)Nc1ccc(Br)cc1,17.3%
2,O=C1Nc2ccccc2C12OCCO2,-6.7%
3,CCc1ccc(N2CCCn3c2nc2c3c(=O)n(CCN3CCOCC3)c(=O)n2C)cc1,-10.4%
4,CCc1c(C)sc(NC(=O)C2CCCCC2C(=O)O)c1C(N)=O (configuration not stated),72.1% (active)
5,Cc1ccc(-c2nnc(-c3ccccc3)c(-c3ccccc3)n2)cc1,8.3%
6,CC(C)=CC(=O)OCC(=O)Nc1ccc(Cl)cn1,7%
7,CCOC(=O)c1cnc2c(-c3ccccc3)c(C)nn2c1N,9.6%
8,CCC(=O)NC(=S)Nc1ccc(NC(=O)COc2ccccc2)cc1,10.1%
9,Cc1ccc(-n2c(=S)[nH]c3sc4c(c3c2=O)CCC4)cc1,2.3%
10,CCOc1ccc(CCNC(=O)CSc2nn(-c3ccc(C)c(Cl)c3)c(=S)s2)cc1OCC,8.9%
11,Oc1ccc2ccccc2c1C=NC1CCCCC1,79.8% (active)
12,CC(C)c1nc(CN2CCCCC2)cc(=O)[nH]1,8.6%
13,Clc1cccc(-c2nnc3sc(-c4ccc5c(c4)OCO5)nn23)c1,9.8%
14,Cc1cc(N2CCOCC2)ccc1/C=C1/SC(=O)NC1=O,-13.8%
15,Cc1nc2[nH]c(=S)n(C)c(=O)c2nc1C,-17.3%
16,COc1ccccc1NS(=O)(=O)c1cc(NC(=O)c2ccc(=O)[nH]c2)ccc1N1CCOCC1,0.7%
17,Cc1ccc(-n2c(SCC(=O)N(C)C3CCS(=O)(=O)C3)nc3ccccc3c2=O)cc1 (configuration not stated),-4.5%
18,CCN=C(NS(=O)(=O)c1ccc(Br)cc1)c1ccc(Cl)cc1,10.4%
19,COc1cc(C2NC(=O)NC(c3ccccc3)=C2C(C)=O)ccc1OCC#N (configuration not stated),20.2%
20,N#Cc1cccc(N=Cc2c(O)ccc3ccccc23)c1,39.3%
21,CC1CCC/C(=C\Nc2ccc3c(c2)OCO3)C1=O (configuration not stated),8.9%
22,O=C(OCc1cc2ccccc2[nH]c1=O)C1CCCCC1,-2.3%
23,Cc1cccc(NC(=O)C2CCN(S(=O)(=O)c3c(C)nn(C)c3C)CC2)n1,8.4%
24,Oc1ccc(/C=N/N(Cc2ccccc2)c2ccccc2)c(O)c1O,76.6% (active)
25,COc1ccc(N2CCN(C(=O)c3cccn4c(=O)c5ccccc5nc34)CC2)cc1,-5.8%

row,SMILES,inhibition
1,O=C(NC(Cc1c[nH]c2ccccc12)C(=O)N/N=C/c1ccc(Cl)cc1)c1cccs1 (configuration not stated),18.1%
2,CCc1cc(N2CCOCC2)cc2c1[nH]c1ccccc12,55.4% (active)
3,N#Cc1cccc2cnccc12,9%
4,COCCN(C(=O)Cn1nnc2ccccc21)C(C(=O)NC1CCCC1)c1ccc(OC)cc1OC (configuration not stated),-10.6%
5,CCn1c(SCC(=O)Nc2cc(C)on2)nc2c(c1=O)SC(C)C2 (configuration not stated),8.4%
6,CCN(CC)c1ccc(/C=N/N=C(c2ccccc2)c2ccccc2)c(O)c1,0.4%
7,COc1ccc(C(=O)Nc2c(Cl)cc(Cl)cc2C(=O)NCCN2CCOCC2)cc1,2.6%
8,COc1ccc(C2=CC(c3ccc(OC)c(OC)c3)NC(=S)N2)cc1 (configuration not stated),3.4%
9,O=C(Nc1ccccc1N1CCOCC1)c1cc(-c2ccncc2)nc2ccccc12,4.3%
10,COc1ccc(Nc2nc3ccc(OC)cc3s2)cc1,-0.9%
11,Cc1cccc(C)c1OCc1nnc(NC(=O)CSc2ccc(Cl)cc2)s1,9.2%
12,C/C(CC1CC(C)OC1=O)=N\NC(N)=S (configuration not stated),17.6%
13,Cc1ccc(NC(=S)Nn2cnnc2)cc1,61.8% (active)
14,CCOC(=O)c1sc(NC(=O)CSc2n[nH]c(-c3ccc(Cl)cc3Cl)n2)c(C#N)c1C,25.2%
15,CC1(C)C(=O)OC(c2cccn2-c2ccc([N+](=O)[O-])cc2)C(C)(C)C1=O (configuration not stated),67.5% (active)
16,Cc1nc2ccccc2c(=O)n1/N=C/c1cn(-c2ccccc2)nc1-c1cccs1,-10.8%
17,COC(=O)c1ccc2c(c1)C(C)(C)C(/C=C/c1ccc(O)cc1)=[N+]2C,72% (active)
18,CCOc1cc(CNC)ccc1OCC(=O)NC(C)(C)C,-7.3%
19,O=C(CS(=O)(=O)c1ccc(Cl)cc1)NCCS(=O)(=O)c1ccc(Cl)cc1,59.5% (active)
20,COc1ccc(/C=N/NC(=O)c2ccc(N)cc2)cc1Cn1cc([N+](=O)[O-])cn1,2.9%
21,CCOc1ccccc1OCc1nn2c(COc3ccccc3)nnc2s1,45.2%
22,NC(=O)c1ccsc1NC(=O)CSc1nnc(Nc2ccccc2)s1,0.1%
